The values that follow come from PubChem BioAssay AID720650 (Broad Institute, 2013).

The source made the active and inactive calls. No rule for the calls is given here.

The experiment is described as follows: C difficile toxins, biochemical counterscreen, UDPG substrate absence, confirmatory dose response (AID 720650). Particulars: series mostly up to 19.5 µM; activity change, negative = inhibition: at the top concentration. (In general: Counterscreens check selectivity or assay interference.)
Take `O=C(O)c1ccccc1NC(=O)N1C[C@H]2C[C@@H](C1)c1cccc(=O)n1C2`: the “activity change, negative = inhibition” value is -18.8% (inactive).
On to `CC(=O)N(c1ccccc1C)S(=O)(=O)c1ccc(Cl)cc1`, for which the “activity change, negative = inhibition” value was -13.3% (inactive).
Regarding `C=CCn1c(C)cc(C(=O)COC(=O)CCc2cc(OC)c(OC)c(OC)c2)c1C`, the “activity change, negative = inhibition” value is -24.1% (inactive).
In the case of `Cc1ccc(-c2nc3ccc([N+](=O)[O-])cc3[nH]2)cc1`, the AC50 is 7.38 µM (active).
As for `CC(=O)Nc1ccc(OC(=O)Oc2ccc(NC(C)=O)cc2)cc1`, the AC50 is > 39 µM (inactive).
The same measure, in the same setting: the figure for `CCCNC(=O)C[C@H]1CC[C@@H]2[C@@H](COc3ccc(NC(=O)c4ccc(Cl)cc4)cc3C(=O)N2C)O1` is > 39 µM (inactive).
For `C[C@@H]1CN([C@@H](C)CO)S(=O)(=O)c2ccc(C#Cc3ccncc3)cc2O[C@H]1CN(C)C(=O)C1CC1`, the “activity change, negative = inhibition” value was -4.95% (inactive).
On to `COc1ccc(S(=O)(=O)Nc2ccc3oc(C)c(C(=O)O)c3c2)cc1`, for which the AC50 was > 39 µM (inactive).
Take `NC(=O)C1(Nc2ccc(-c3ccc(Br)cc3)cc2)CCCC1`: the “activity change, negative = inhibition” value was -11.7% (inactive).
`O=C(CNC(=O)c1ccccc1Br)N/N=C/c1ccc(O)cc1`: the AC50 was 15.7 µM (active).
For the molecule `COC(=O)[C@@]12CCCCN1[C@H](c1ccc(-c3ccccc3)c(OC)c1)[C@H]1C(=O)N(C)C(=O)[C@H]12`, the “activity change, negative = inhibition” value was -5.66% (inactive).
Regarding `COc1cc2c(cc1N)-c1ccc(N)cc1C2=O`, the AC50 was 1.18 µM (active).
Regarding `O=S(=O)(c1ccccc1)N1CCN(Cc2nnc(-c3ccccc3)o2)CC1`, the “activity change, negative = inhibition” value is -4.82% (inactive).
Still for that read-out and setting: the value for `CC(=O)Nc1cccc(NC(=O)c2ccc(Br)cc2)c1` was -14.9% (inactive); that for `COc1cc(/C=C/C(=O)c2ccc([N+](=O)[O-])o2)ccc1O` was -7.14% (inactive); that for `CN(C)c1ccc(C(=O)OCC#CCSc2nnc(-c3cccc4ccccc34)o2)cc1` was -7.71% (inactive).
Still for that read-out and setting: the value for `Cc1cccc(/C=C/c2onc(C)c2S(=O)(=O)N2CCC(C(=O)NC(C)C)CC2)c1` was -6.17% (inactive).
As to `Cc1cccc(NC(=O)c2ccc(N3CCOCC3)c([N+](=O)[O-])c2)n1`, the “activity change, negative = inhibition” value is -21.8% (inactive).
The same measure, in the same setting: the figure for `Cc1ccc(/C=C/c2onc(C)c2S(=O)(=O)N2CCC(C(=O)NC(C)(C)C)CC2)cc1` is -0.872% (inactive); for `CC(=O)Oc1ccc(/C=N/NC(=O)CCSc2ccccc2)cc1` it is 17.6% (inactive); for `C=CCn1c(SCC(=O)N2CC(=O)Nc3ccccc32)nc2scc(-c3ccccc3)c2c1=O` it is -7.62% (inactive).
`CCCCn1c(N)c(N(CC)C(=O)c2cccs2)c(=O)[nH]c1=O`: the AC50 is > 39 µM (inactive).
Consider `CC(Sc1nc(N)cc(=O)[nH]1)C(=O)NCC(=O)Nc1ccc(F)c(F)c1F` (centres undefined), for which the “activity change, negative = inhibition” value is -6.94% (inactive).
Turning to `N/C(=N\N=C\c1ccc(O)cc1)c1nonc1N`, the AC50 is 5.49 µM (active).
On to `CCN1CCN(C(=O)C2=CC(c3ccc(OC)cc3)=NS(=O)(=O)N2C)CC1`, for which the “activity change, negative = inhibition” value is -16.2% (inactive).
In the case of `O=C(NNc1ccc(-c2csnn2)cc1)c1cc(Cl)cc(Cl)c1`, the AC50 is < 0.16 µM (active).
For `Cc1ccc(CNC(=O)Nc2cccc(C)c2)cc1`, the “activity change, negative = inhibition” value is -1.63% (inactive).
As to `Cc1cccc(-n2c(=O)c3ccccc3n3c(=S)[nH]nc23)c1C`, the “activity change, negative = inhibition” value was -17.6% (inactive).
For the molecule `Nc1ccc(OCCCc2c(N)nc(N)nc2N)cc1`, the AC50 is 20.1 µM (active).
On the same count and under the same terms, the figure for `COc1cc(/C=C(\C#N)C(=O)Nc2ccc3c(c2)OCCO3)ccc1O` is > 39 µM (inactive).
With `CC(=O)c1ccc(NC(=O)CNCC(c2ccccc2)N(C)C)cc1` (centres undefined), the “activity change, negative = inhibition” value is -3.41% (inactive).
As for `Cc1ccc(NNC(=O)C2CCC2)cc1C`, the AC50 was 0.386 µM (active).
Still for that read-out and setting: the figure for `O=C(CC(c1ccccc1)c1ccccc1)Nc1ccc(O)cc1` is 13.4 µM (active); for `O=C(Nc1ccc2c(c1)OCCO2)c1cc2ccccc2o1` it is > 39 µM (inactive).
Regarding `COCc1c(Br)c(C)nc(OCC(=O)N/N=C/c2ccc(C)o2)c1C#N`, the “activity change, negative = inhibition” value is 6.67% (inactive).
For `CCN(CC)CCCCN1c2ccccc2Sc2ccccc21`, the AC50 was 7.03 µM (active).
In the case of `O=c1c2oc3nc4c(cc3c2ncn1CCCc1ccccc1)CCCC4`, the “activity change, negative = inhibition” value is -4.58% (inactive).
Turning to `O=C(C[C@@H]1CC[C@H]2[C@@H](COC[C@@H](O)CN2Cc2ccc(Oc3ccccc3)cc2)O1)Nc1nccs1`, the “activity change, negative = inhibition” value is 8.53% (inactive).
Consider `CC1CC(=O)N(c2ccc(NCCc3ccc(O)cc3)c([N+](=O)[O-])c2)C1=O` (centres undefined), for which the “activity change, negative = inhibition” value was -3.89% (inactive).

As usually defined, the AC50 is the concentration giving half of the maximal activity seen.
